Key:
[1] = biological target: Ribosomal protein S6 kinase alpha-6 (Homo sapiens) (UniProt Q9UK32); conditions: at 1 µM;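 note: each value is a mean inhibition of RSK4 from a GSK PKIS panel screen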
[2] = biological target: T1, Serine/threonine-protein kinase Sgk1 (Homo sapiens) (UniProt O00141); conditions: at 0.1 µM
T1 sequence (whole entry): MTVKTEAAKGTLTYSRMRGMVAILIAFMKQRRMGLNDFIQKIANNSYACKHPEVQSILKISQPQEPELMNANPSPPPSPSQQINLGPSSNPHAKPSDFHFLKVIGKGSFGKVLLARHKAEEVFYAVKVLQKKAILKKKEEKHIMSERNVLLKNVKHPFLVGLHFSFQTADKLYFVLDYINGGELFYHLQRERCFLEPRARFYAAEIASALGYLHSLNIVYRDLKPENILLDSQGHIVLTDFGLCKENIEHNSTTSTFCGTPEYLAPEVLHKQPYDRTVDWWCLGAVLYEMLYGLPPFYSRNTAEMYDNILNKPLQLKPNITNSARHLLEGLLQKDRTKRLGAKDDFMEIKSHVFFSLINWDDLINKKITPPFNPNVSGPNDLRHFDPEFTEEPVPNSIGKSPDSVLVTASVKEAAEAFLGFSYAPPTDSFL

[3] = biological target: T1, Serine/threonine-protein kinase Sgk1 (Homo sapiens); conditions: at 1 µM
[4] = biological target: T2, Serine/threonine-protein kinase Sgk2 (Homo sapiens) (UniProt Q9HBY8); conditions: at 0.1 µM
T2 sequence (whole entry): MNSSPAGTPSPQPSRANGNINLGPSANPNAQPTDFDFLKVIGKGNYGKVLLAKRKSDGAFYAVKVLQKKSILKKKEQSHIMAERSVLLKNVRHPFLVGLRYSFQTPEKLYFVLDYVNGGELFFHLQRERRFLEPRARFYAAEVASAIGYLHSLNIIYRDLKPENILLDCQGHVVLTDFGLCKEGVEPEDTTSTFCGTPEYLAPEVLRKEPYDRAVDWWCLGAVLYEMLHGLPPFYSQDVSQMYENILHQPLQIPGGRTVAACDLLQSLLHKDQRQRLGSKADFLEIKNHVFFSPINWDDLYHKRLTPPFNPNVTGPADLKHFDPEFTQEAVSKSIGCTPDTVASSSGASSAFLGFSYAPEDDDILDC

[5] = biological target: T2, Serine/threonine-protein kinase Sgk2 (Homo sapiens); conditions: at 1 µM
[6] = biological target: T3, Serine/threonine-protein kinase Sgk3 (Homo sapiens) (UniProt Q96BR1); conditions: at 0.1 µM
T3 sequence (whole entry): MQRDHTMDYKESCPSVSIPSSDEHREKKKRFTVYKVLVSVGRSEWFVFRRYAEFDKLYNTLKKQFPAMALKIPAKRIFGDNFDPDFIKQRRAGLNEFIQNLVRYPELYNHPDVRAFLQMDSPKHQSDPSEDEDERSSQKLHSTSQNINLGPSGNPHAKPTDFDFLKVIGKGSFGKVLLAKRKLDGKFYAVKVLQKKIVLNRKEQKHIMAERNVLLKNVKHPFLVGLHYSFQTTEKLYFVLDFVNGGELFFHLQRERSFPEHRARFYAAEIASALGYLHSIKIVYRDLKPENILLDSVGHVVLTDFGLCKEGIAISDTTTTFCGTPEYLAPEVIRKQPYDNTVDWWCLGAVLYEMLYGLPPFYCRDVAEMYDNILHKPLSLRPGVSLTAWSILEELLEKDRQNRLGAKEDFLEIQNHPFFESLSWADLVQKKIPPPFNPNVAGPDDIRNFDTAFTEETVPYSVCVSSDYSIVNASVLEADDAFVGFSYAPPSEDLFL

[7] = biological target: T3, Serine/threonine-protein kinase Sgk3 (Homo sapiens); conditions: at 1 µM
[8] = biological target: 5'-AMP-activated protein kinase catalytic subunit alpha-1 (Homo sapiens) (UniProt Q13131); conditions: at 0.1 µM
[9] = biological target: 5'-AMP-activated protein kinase catalytic subunit alpha-1 (Homo sapiens) (UniProt Q13131); conditions: at 1 µM
[10] = biological target: 5'-AMP-activated protein kinase catalytic subunit alpha-2 (Homo sapiens) (UniProt P54646); conditions: at 0.1 µM
[11] = biological target: 5'-AMP-activated protein kinase catalytic subunit alpha-2 (Homo sapiens) (UniProt P54646); conditions: at 1 µM
[12] = biological target: T4, NUAK family SNF1-like kinase 1 (Homo sapiens) (UniProt O60285); conditions: at 0.1 µM
T4 sequence (whole entry): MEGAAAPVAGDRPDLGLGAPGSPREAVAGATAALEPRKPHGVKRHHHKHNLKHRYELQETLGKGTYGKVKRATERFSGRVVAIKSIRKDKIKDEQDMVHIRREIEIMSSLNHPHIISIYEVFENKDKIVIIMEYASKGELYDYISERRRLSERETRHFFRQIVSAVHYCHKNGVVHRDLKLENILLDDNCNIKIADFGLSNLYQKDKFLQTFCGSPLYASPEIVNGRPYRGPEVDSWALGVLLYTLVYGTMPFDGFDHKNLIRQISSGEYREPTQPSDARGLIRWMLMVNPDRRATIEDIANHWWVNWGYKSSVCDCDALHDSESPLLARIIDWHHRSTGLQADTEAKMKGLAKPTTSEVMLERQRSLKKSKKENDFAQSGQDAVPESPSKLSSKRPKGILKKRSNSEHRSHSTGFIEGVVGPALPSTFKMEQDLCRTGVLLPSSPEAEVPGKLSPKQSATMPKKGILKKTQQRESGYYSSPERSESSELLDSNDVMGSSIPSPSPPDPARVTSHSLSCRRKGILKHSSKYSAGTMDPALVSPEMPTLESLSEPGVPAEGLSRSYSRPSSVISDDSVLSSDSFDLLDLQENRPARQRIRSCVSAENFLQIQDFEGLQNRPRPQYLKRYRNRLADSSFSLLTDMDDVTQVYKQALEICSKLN

[13] = biological target: T4, NUAK family SNF1-like kinase 1 (Homo sapiens); conditions: at 1 µM
[14] = biological target: T5, Serine/threonine-protein kinase BRSK1 (Homo sapiens) (UniProt Q8TDC3); conditions: at 0.1 µM
T5 sequence (whole entry): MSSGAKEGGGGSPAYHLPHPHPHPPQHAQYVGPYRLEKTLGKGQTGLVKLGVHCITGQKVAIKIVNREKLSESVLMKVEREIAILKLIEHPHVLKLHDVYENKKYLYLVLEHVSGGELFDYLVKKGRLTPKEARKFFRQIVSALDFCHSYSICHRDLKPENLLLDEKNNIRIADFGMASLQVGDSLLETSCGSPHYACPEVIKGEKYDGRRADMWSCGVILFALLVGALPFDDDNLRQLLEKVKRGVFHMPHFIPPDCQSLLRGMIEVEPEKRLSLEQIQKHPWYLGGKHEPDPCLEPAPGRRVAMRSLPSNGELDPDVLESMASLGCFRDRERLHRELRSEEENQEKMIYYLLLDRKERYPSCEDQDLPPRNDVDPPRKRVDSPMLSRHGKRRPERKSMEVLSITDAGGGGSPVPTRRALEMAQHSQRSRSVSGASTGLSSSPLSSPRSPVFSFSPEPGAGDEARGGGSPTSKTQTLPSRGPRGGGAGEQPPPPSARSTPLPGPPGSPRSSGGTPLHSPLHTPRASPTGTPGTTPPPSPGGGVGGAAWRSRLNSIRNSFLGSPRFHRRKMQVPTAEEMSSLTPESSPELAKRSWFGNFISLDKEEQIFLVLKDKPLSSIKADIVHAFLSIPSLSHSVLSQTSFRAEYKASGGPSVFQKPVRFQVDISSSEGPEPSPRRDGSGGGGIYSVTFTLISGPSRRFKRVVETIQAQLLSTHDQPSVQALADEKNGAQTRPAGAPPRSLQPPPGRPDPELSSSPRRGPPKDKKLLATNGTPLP

[15] = biological target: T5, Serine/threonine-protein kinase BRSK1 (Homo sapiens); conditions: at 1 µM
[16] = biological target: T6, Serine/threonine-protein kinase BRSK2 (Homo sapiens) (UniProt Q8IWQ3); conditions: at 0.1 µM
T6 sequence (whole entry): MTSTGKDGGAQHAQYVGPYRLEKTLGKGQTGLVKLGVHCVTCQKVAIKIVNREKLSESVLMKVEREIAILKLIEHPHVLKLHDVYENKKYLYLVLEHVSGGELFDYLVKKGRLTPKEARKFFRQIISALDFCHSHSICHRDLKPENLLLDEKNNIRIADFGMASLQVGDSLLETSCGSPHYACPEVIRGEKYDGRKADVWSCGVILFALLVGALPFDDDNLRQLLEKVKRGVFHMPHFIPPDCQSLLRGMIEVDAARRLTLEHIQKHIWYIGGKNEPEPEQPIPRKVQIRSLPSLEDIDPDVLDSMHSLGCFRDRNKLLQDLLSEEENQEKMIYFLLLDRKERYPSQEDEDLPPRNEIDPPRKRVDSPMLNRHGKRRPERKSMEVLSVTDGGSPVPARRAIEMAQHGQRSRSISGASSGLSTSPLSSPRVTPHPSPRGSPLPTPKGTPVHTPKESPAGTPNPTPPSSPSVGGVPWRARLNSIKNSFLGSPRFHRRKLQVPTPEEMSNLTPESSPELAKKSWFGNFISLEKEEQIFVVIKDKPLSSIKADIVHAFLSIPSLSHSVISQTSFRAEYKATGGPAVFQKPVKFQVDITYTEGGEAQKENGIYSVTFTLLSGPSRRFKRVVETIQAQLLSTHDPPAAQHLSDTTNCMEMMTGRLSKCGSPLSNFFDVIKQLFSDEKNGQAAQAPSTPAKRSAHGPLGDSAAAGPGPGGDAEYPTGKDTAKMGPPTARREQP

[17] = biological target: T6, Serine/threonine-protein kinase BRSK2 (Homo sapiens); conditions: at 1 µM
[18] = biological target: Calcium/calmodulin-dependent protein kinase type 1D (Homo sapiens) (UniProt Q8IU85); conditions: at 0.1 µM
[19] = biological target: Calcium/calmodulin-dependent protein kinase type 1D (Homo sapiens) (UniProt Q8IU85); conditions: at 1 µM
[20] = biological target: Calcium/calmodulin-dependent protein kinase type II subunit alpha (Homo sapiens) (UniProt Q9UQM7); conditions: at 0.1 µM;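 note: reported values are averages (mean inhibition of CAMK2A)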
Calcium/calmodulin-dependent protein kinase type II subunit alpha (Homo sapiens), sequence (Q9UQM7 whole entry): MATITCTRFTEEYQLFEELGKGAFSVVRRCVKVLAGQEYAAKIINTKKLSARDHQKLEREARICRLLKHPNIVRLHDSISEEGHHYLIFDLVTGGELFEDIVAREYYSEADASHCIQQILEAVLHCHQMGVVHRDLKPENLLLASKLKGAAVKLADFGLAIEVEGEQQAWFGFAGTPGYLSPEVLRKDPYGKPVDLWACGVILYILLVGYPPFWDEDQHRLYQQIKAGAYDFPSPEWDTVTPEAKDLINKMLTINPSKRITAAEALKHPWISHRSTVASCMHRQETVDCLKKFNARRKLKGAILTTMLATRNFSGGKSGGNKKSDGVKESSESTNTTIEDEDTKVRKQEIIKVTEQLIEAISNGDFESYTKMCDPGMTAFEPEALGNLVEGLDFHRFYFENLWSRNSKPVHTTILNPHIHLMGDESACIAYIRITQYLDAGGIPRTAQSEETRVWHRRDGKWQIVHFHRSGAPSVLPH

5'-AMP-activated protein kinase catalytic subunit alpha-2 (Homo sapiens), sequence (P54646 whole entry, looked up): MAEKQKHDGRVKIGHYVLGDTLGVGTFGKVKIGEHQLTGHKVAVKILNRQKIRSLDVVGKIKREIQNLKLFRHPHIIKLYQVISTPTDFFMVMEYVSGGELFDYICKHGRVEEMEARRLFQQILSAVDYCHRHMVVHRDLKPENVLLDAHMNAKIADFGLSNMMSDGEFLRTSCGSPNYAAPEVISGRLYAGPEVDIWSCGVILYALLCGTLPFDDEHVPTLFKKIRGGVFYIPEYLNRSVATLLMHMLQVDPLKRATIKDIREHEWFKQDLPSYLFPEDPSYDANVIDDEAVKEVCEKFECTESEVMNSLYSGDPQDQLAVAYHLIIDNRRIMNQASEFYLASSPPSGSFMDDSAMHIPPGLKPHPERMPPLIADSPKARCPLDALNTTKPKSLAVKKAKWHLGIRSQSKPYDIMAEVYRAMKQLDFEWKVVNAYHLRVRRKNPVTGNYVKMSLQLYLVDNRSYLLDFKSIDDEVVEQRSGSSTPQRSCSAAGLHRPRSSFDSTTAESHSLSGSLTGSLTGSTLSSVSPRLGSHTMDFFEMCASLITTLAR
Ribosomal protein S6 kinase alpha-6 (Homo sapiens), sequence (Q9UK32 whole entry): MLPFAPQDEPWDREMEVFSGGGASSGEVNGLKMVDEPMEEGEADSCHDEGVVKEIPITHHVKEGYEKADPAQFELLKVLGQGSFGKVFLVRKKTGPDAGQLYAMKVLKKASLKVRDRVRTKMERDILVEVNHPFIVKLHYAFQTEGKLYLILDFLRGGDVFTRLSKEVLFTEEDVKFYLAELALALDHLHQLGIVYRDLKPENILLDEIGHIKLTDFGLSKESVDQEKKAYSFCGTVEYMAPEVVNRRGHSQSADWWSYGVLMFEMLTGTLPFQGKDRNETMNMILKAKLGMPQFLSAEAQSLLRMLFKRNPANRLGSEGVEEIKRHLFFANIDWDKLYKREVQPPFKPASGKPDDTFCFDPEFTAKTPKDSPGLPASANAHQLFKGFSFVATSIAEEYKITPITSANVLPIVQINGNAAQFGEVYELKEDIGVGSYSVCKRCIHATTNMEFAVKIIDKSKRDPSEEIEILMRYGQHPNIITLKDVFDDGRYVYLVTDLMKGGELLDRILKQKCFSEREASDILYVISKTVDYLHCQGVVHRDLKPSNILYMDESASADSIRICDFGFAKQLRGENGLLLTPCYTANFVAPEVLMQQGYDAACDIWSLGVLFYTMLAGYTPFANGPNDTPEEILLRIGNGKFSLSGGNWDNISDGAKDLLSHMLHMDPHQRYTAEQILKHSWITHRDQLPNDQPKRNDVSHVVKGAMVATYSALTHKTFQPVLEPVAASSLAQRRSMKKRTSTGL
Calcium/calmodulin-dependent protein kinase type 1D (Homo sapiens), sequence (Q8IU85 whole entry, looked up): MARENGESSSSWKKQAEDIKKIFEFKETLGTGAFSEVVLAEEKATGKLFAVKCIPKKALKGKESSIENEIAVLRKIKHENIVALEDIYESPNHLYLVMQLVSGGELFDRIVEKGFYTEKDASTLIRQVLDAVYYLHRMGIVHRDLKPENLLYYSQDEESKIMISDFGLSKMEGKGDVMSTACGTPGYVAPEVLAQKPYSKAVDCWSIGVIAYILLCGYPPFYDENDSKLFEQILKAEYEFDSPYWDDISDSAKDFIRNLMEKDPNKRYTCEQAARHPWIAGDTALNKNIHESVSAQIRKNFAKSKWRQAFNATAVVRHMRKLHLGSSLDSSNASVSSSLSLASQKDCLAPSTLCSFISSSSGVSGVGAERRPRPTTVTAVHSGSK
5'-AMP-activated protein kinase catalytic subunit alpha-1 (Homo sapiens), sequence (Q13131 whole entry, looked up): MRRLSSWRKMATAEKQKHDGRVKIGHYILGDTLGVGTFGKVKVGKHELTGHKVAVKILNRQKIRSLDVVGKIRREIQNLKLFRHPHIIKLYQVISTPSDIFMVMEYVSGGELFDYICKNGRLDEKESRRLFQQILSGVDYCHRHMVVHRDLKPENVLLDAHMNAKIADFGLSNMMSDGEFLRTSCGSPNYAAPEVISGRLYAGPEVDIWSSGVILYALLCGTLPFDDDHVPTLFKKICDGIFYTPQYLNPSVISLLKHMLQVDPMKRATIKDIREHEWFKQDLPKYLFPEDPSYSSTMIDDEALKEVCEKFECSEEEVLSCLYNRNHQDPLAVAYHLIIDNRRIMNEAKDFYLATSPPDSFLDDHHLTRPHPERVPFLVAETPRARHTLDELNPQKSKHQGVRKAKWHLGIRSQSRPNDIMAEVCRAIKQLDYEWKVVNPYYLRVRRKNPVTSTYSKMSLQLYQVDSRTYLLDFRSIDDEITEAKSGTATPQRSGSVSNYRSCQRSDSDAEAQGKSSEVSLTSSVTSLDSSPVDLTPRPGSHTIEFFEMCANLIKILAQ

SMILES	inhibition [1]	inhibition [2]	inhibition [3]	inhibition [4]	inhibition [5]	inhibition [6]	inhibition [7]	inhibition [8]	inhibition [9]	inhibition [10]	inhibition [11]	inhibition [12]	inhibition [13]	inhibition [14]	inhibition [15]	inhibition [16]	inhibition [17]	inhibition [18]	inhibition [19]	inhibition [20]
COc1ccc(-c2ccc3c(NC(=O)C4CC4)n[nH]c3n2)cc1	0.85%	1.6%	6%	1.24%	3.76%	2.58%	3.92%	1.15%	2.02%	0.53%	1.68%	-0.56%	0.04%	0.19%	4.83%	3.16%	10.7%	-0.49%	-0.83%	0.49%
C/C(Nc1ccc(S(N)(=O)=O)cc1)=C1/C(=O)Nc2ccccc21	20.7%	5.32%	18.4%	1.82%	2.83%	0.76%	2.1%	1.16%	9.79%	3.01%	4.96%	6.3%	34%	1.67%	18.9%	4.55%	31.1%	-0.31%	-0.55%	-4.87%
O=C(Nc1n[nH]c2cc(-c3cc(F)ccc3F)ccc12)C1CC1	2.43%	2.46%	1.25%	0.34%	0.08%	2.01%	0.16%	2.72%	2.32%	3.84%	9.82%	-2.28%	-2.43%	2.17%	15.3%	3.03%	14.1%	-0.34%	1.27%	1.96%
CS(=O)(=O)CCNCc1cc(-c2cc3c(Nc4ccc(OCc5cccc(F)c5)c(Cl)c4)ncnc3s2)cs1	2.5%	2.39%	1.38%	5.74%	2.6%	3.92%	6.65%	2.39%	3.88%	5.96%	3.11%	-0.49%	3.79%	1.37%	-0.77%	0.67%	4.02%	0.48%	2.27%	3.07%
O=C1Nc2ccc(I)cc2C1=Cc1cc(Br)c(O)c(Br)c1	3.84%	0.41%	2.04%	1.05%	0.89%	3.3%	1.73%	1.53%	3.41%	6.97%	3.18%	-1.04%	3.51%	3.87%	0.15%	0.3%	2.23%	1.27%	2.96%	4.96%
Cc1ccc(C(=O)NC2CCC2)cc1-c1ccc(C(=O)NCC2CC2)cc1	1.08%	2.17%	2.8%	0.49%	-2.52%	0.54%	1.57%	1.41%	1.46%	1.35%	0.57%	0.27%	5.25%	1.77%	3.1%	1.53%	4.25%	0.09%	2.93%	3.06%
Fc1ccc(-c2ncn(C3CCNCC3)c2-c2ccnc(Oc3ccc(Oc4ccccc4)cc3)n2)cc1	3.14%	1.53%	2.46%	3.23%	3.39%	4.76%	2.42%	2.46%	4.03%	8.18%	3.68%	0.78%	0.71%	3.46%	-0.07%	1.27%	1.66%	-0.26%	3.87%	2.01%
COc1ccc2cc(-c3c(-c4ccncc4)nc(-c4ccc(S(C)(=O)=O)cc4C)n3C)ccc2c1	2.04%	3.01%	4.51%	5.05%	4.24%	2.89%	4.29%	3.65%	2.77%	4.21%	3.5%	-2.12%	4.31%	1.72%	1.23%	1.12%	3.04%	1.08%	1.85%	2.82%
CS(=O)(=O)CCNCc1ccc(-c2ccc3ncnc(Nc4ccc(OCc5ccccc5)c(Br)c4)c3c2)o1	-1.41%	1.16%	0.22%	2.67%	1.45%	3.29%	3.35%	2.94%	1.46%	1.41%	-0.88%	-0.46%	0.63%	-1.34%	2.21%	1.54%	2.06%	-1.35%	-0.82%	2.7%
COc1cc2ncn(-c3cc(OCc4cccs4)c(C(N)=O)s3)c2cc1OC	9.08%	5.73%	8.78%	4.34%	10.6%	5.06%	6.9%	3.16%	12.8%	3.12%	5.5%	20.1%	63.2%	9%	50%	16.6%	60.6%	0.15%	0.12%	2.87%
COc1cc(Nc2ncc3c(C)nc(-c4cccc(Oc5ccccc5)c4)n3n2)cc(OC)c1OC	13.2%	2.08%	-0.71%	1.09%	-2.63%	0.96%	-0.95%	1.87%	13%	0.57%	7.86%	4.33%	26.4%	1.68%	2.44%	0.74%	3.26%	1.34%	3.48%	3.17%

Source: ChEMBL document CHEMBL1961873, “Compounds: GSK PKIS; Assays: Nanosyn kinase panel” (2012)
